Source: PubChem BioAssay (NCI)
Compounds without any hit were thinned out: in the full panel of roughly 83,000, 20% have a hit.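 Treatment: one concentration, 48 hours, 96-well format. Scoring: percent growth, with anything below 10 considered active.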 Unmarked numbers belong to inactive results. Calls of active or inactive are those of the source.

Columns and labels:
Experiment in all cases: NCI-60 one-dose screen, 48 h (100 = growth as untreated, 0 = no growth, -100 = all killed)
Details in all cases: 10 µM unless noted
[1] = system: SR leukemia
[2] = system: RPMI-8226 leukemia
[3] = system: OVCAR-8 ovarian
[4] = system: OVCAR-5 ovarian
[5] = system: OVCAR-4 ovarian
[6] = system: SK-OV-3 ovarian
[7] = system: IGROV1 ovarian
[8] = system: OVCAR-3 ovarian
[9] = system: HS 578T breast
[10] = system: NCI/ADR-RES ovarian
[11] = system: T-47D breast
[12] = system: BT-549 breast
[13] = system: MDA-MB-435 melanoma
[14] = system: SW-620 colon
[15] = system: MCF7 breast
[16] = system: HCT-116 colon
[17] = system: HCC-2998 colon
[18] = system: KM12 colon

| SMILES | growth [1] | growth [2] | growth [3] | growth [4] | growth [5] | growth [6] | growth [7] | growth [8] | growth [9] | growth [10] | growth [11] | growth [12] | growth [13] | growth [14] | growth [15] | growth [16] | growth [17] | growth [18] |
| --- | --- | --- | --- | --- | --- | --- | --- | --- | --- | --- | --- | --- | --- | --- | --- | --- | --- | --- |
| O=C(Nc1ccc(Cl)cc1)C1=NCCCCN1 | 116% | 96.3% | 91% | 85.6% | 109% | 88.1% | 79.8% | 96.9% | 97.9% | 89.3% | 68.6% | 91.3% | 72.6% | 63.8% | 81.5% | 80% | 96.2% | 71.2% |
| CCN1CCN(c2nc(NNC(=O)c3ccc(OC)cc3)nc(N3CCN(C(c4ccccc4)c4ccccc4)CC3)n2)CC1 | -8.03% (active) | 12.3% | 63.1% | 106% | 49.1% | 48.3% | 72.3% | 11.7% | 46.2% | 73.4% | 43.4% | 81.1% | 18.3% | 32.4% | 15.9% | 20.8% | 21.3% | 36.9% |
| O=C(CSc1nnc(-c2ccc(Cl)c(Cl)c2)n1-c1ccccc1)Nc1ccc(C(=O)/C=C/c2ccc(Cl)cc2)cc1 | 76.6% | -11.4% (active) | 87.9% | 96.8% | 94.4% | 87.9% | 89.2% | 95.5% | 90.7% | 95.3% | 81.8% | 77.5% | 94.3% | 94.4% | 68.1% | 6.82% (active) | 110% | 99.3% |
| Cc1ccc(Nc2cc(N)nc(N)n2)cc1 | 105% | 93.5% | 103% | 107% | 96.9% | 98.1% | 92.4% | 99.6% | 100% | 95% | 98.9% | 113% | 106% | 102% | 86.5% | 104% | 96% | 95.5% |
| COc1ccc(N2C(=O)/C(=C/C(Cl)=C/c3ccc([N+](=O)[O-])cc3)SC2=S)cc1 | -6.82% (active) | -9.98% (active) | 6.6% (active) | 10% | 10.4% | 40.8% | -52.7% (active) | -57.6% (active) | 26.3% | 8.97% (active) | -14.9% (active) | -4.68% (active) | -14.4% (active) | -13.7% (active) | 10.4% | -60.4% (active) | -20.2% (active) | -61.5% (active) |
| CC(C)(C)n1cc(-c2ccnc(NCCNS(=O)(=O)c3ccc(Br)cc3)c2)c(-c2cccc(O)c2)n1 | -10.5% (active) | 3.61% (active) | 35.7% | 47.5% | 42.8% | 53.2% | 40.4% | 38.6% | 16.8% | 33% | 8.09% (active) | 30.8% | 28.1% | 5.53% (active) | 8.18% (active) | 19.7% | -17.5% (active) | 17.3% |
| Oc1ccc(C(c2ccc(O)cc2)c2ccc(Cl)cn2)cc1 | 90% | 98.2% | -11.1% (active) | 72.7% | -14.8% (active) | 86.8% | 28.9% | -34.5% (active) | -29.9% (active) | -36.1% (active) | -34.4% (active) | -30.1% (active) | 101% | 106% | -17.3% (active) | 27.6% | 1.05% (active) | 20.8% |
| CCCCCCCCOC(=O)c1c(C)[nH]c(/C=C2\N=C(c3ccc[nH]3)C=C2OC)c1C | 14.1% | -21% (active) | 4.86% (active) | 15.2% | 4.99% (active) | 20.8% | 10.1% | -38.6% (active) | -27.8% (active) | 15.9% | 4.23% (active) | 10.4% | -19.4% (active) | 5.83% (active) | -58.1% (active) | -83.5% (active) | -26.4% (active) | 0.693% (active) |
| COc1ccc(/C=N\NC(=O)c2ccc3nc(-c4ccc(Cl)cc4)[nH]c3c2)cc1 | 0.647% (active) | 59.2% | 31.3% | 77.3% | -30.6% (active) | 72.3% | 14.6% | 20.1% | 32.3% | 73.6% | 23.3% | 56.9% | 68.5% | 24.4% | 16.7% | 19% | 51.1% | 17.3% |
| CCN1C(=O)N(CC)C2C1NC(=S)N2/N=C/C=C/c1ccccc1 (stereo unspecified) | 7.76% (active) | -8.74% (active) | 6.3% (active) | 59.6% | 46.9% | 20.4% | 21% | -8.49% (active) | 13.6% | 0.601% (active) | 46.5% | -10.3% (active) | -42.1% (active) | 25.6% | 13.8% | 5.71% (active) | 19% | 8.65% (active) |
| Cc1cccc(CN(Nc2ccccc2)c2ccccc2)n1 | 93% | 96.3% | 98.5% | 102% | 109% | 104% | 127% | 99.5% | 109% | 102% | 87.2% | 111% | 103% | 107% | 93.3% | 95.5% | 112% | 110% |
| COc1cc(/C=C/C(=O)c2ccc(-n3cc(CN4CCN(c5cc6c(cc5F)c(=O)c(C(=O)O)cn6C5CC5)CC4)nn3)cc2)cc(OC)c1OC | 21.3% | 6.02% (active) | 80.7% | 92.7% | 96.7% | 79% | 79.4% | 84.9% | 71.2% | 85.6% | 101% | 92.5% | 81.9% | 85.9% | 61.4% | 17.3% | 83.3% | 87.1% |
| O=C(OCC(O)(CO)C(=O)NC12CC3CC(CC(C3)C1)C2)c1ccc(Cl)cc1 (stereo unspecified) | 86% | 105% | 92.2% | 100% | 107% | 99.7% | 110% | 101% | 88.5% | 98.6% | 88.9% | 102% | 101% | 103% | 91.6% | 99.8% | 106% | 103% |
| COc1ccc2c(c1)c(-c1nc(-c3cn(C)c4ccncc34)cs1)cn2C | -26.1% (active) | -48% (active) | -3.91% (active) | -16.7% (active) | -3.39% (active) | 119% | -2.51% (active) | -77.6% (active) | 104% | 10.2% | 95.7% | 91.2% | -90% (active) | -77.5% (active) | -55.7% (active) | -88.6% (active) | -54.1% (active) | -53.1% (active) |
| C(=N\Nc1nnc2n1N=C(c1ccccc1)CS2)/c1ccc(OCc2ccccc2)cc1 | 93.4% | 86.6% | 102% | 114% | 120% | 109% | 99.6% | 113% | 112% | 96.6% | 84.5% | 103% | 99.8% | 113% | 82.9% | 100% | 120% | 102% |
| COc1cc2c(c(OC)c1OC)CCC(c1cccc(NC(=O)c3cccc(Cl)c3)c1)O2 (stereo unspecified) | 60.3% | 64.9% | 95.6% | 92.8% | 81.1% | 72.9% | 86.8% | 92% | 76.3% | 90.5% | 59.1% | 97.2% | 89.9% | 93.9% | 84.4% | 87.7% | 100% | 97.1% |
| CN1CCN(Cc2ccc(NC(=O)c3cncc(C#Cc4c(N)ncc5c(F)cccc45)c3)cc2C(F)(F)F)CC1 | -49% (active) | -26.5% (active) | -72.8% (active) | -33.3% (active) | -59.1% (active) | 2.69% (active) | -69.4% (active) | -84.8% (active) | -25.8% (active) | -45.1% (active) | -25.2% (active) | 12.5% | -83% (active) | -51.9% (active) | -67.3% (active) | -89.1% (active) | -11.9% (active) | -72.9% (active) |
